# Measured values taken from PubChem BioAssay.
# Active and inactive are the calls of the source.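 How the source made its calls, unless noted: active means inhibition of the reporter signal at or above 50%; inactive means inhibition below 50%.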
# Columns and labels:
# [1] = inhibitors of TNFa-induced NFkB p65 translocation, primary screen, imaging, HUVEC, MLSMR starter and 10KST1 sets (AID 438;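 active means inhibition above 20% together with a positive visual image hit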;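 further: compound added about 3h40 before a 20 min TNFalpha stimulation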;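 on inhibition: signal is the nuclear over cytoplasmic p65 intensity ratio per well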); details: HUVEC TNFa-induced p65 nuclear translocation; cell count: measured here: nuclei count (cytotoxicity indicator), at 2.08 µM; inhibition: at 2 µM, stronger effect = higher value, 0% TNFa-plus-vehicle, 100% no-TNFa wells
# [2] = reduction of polyQ htt aggregates in cells – imaging, exon1htt(103Q)mCFP cells, high-content imaging, primary screen (AID 483;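 active means visual image review flags a hit and inhibition of aggregation exceeds 20%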;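 further: compound exposure lasted 3 days before fixation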;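 on nuclei count: percent of the per-plate median nuclei count of sample wells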); details: exon1htt(103Q)mCFP cell line, aggregate imaging, at 2 µM; inhibition of aggregation: stronger effect = higher value; nuclei count: measured here: cell count, toxicity
# [3] = endothelial E-selectin expression blockers – imaging, HUVEC, immunofluorescence, MLSMR starter and 10KST1 sets, primary screen (AID 487;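 active means visually confirmed hit in the image check and inhibition above 20%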;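 on inhibition: signal is fraction of cell area covered by stained E-selectin grains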;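 on nuclei count: 100% = median nuclei count of all wells on the same plate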); details: HUVEC TNFalpha-induced E-selectin immunofluorescence imaging, at 2 µM; inhibition: stronger effect = higher value; nuclei count: measured here: cell number, toxicity
# [4] = target: Voltage-gated potassium channel subunit beta-2 (Rattus norvegicus) (UniProt P62483); assay: inhibitors of rat Kvbeta2 reductase activity – biochemical, NADPH fluorescence, primary screen (AID 622;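 active means fluorescence slope higher than the sample average by over 3 SD, cut at about -0.22 in these data, passing the limit was not always enough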;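 further: slope of raw intensity against log time taken from 70 to 1610 s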); details: recombinant KvBeta, 4-cyanobenzaldehyde reduction, at 10 µM, stronger effect = higher value
# [5] = target: Voltage-gated potassium channel subunit beta-2 (Rattus norvegicus) (UniProt P62483); assay: enhancers of rat Kvbeta2 NADPH turnover – biochemical, NADPH fluorescence, primary screen (AID 623;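 active means NADPH fluorescence slope more negative than the mean of all samples by about 3 SD, 99.7% confidence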;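 further: fluorescence intensity change per second fitted from 20 to 320 s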); details: Recombinant KvBeta, NADPH fluorescence decrease slope, 10 min; at 10 µM; stronger effect = lower value
# [6] = target: Alpha-2C adrenergic receptor (Homo sapiens) (UniProt P18825); assay: compounds altering alpha2C-coupled GIRK flux – cell-based, HEK293 alpha2C/GIRK1/2, thallium flux, primary screen (AID 624;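 active means fluorescence slope after compound addition differing from the mean of all screened samples at 99.7% confidence, in either direction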;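 further: slope of fluorescence ratio to pre-addition baseline per second over 15 to 24 s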); details: thallium flux BTC fluorescence, at 10 µM, actives lie on both sides
# [7] = blockers of RIG-like receptor reporter activation – cell-based, Sendai virus stimulus, luciferase, 10K MLSCN set, TLR/RLR signaling modifier project, primary screen (AID 602276;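 active means inhibition at or above 50% at 10 µM; inactive means inhibition below 50%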;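 further: firefly luciferase from ISG56 promoter only with Renilla not read in this screen; 0% = Sendai virus plus DMSO and 100% = medium plus DMSO without virus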); details: HEK293 RL24 IRF3 luciferase reporter, at 10 µM, stronger effect = higher value
# [8] = TLR3 IRF3 reporter activation blockers – cell-based, poly I:C stimulus, luciferase, 10K MLSCN set, primary screen (AID 602277); details: HEK293-TLR3 RL24 IRF3 luciferase reporter, at 10 µM, stronger effect = higher value
# Chain of Alpha-2C adrenergic receptor (Homo sapiens) (P18825 whole entry, looked up): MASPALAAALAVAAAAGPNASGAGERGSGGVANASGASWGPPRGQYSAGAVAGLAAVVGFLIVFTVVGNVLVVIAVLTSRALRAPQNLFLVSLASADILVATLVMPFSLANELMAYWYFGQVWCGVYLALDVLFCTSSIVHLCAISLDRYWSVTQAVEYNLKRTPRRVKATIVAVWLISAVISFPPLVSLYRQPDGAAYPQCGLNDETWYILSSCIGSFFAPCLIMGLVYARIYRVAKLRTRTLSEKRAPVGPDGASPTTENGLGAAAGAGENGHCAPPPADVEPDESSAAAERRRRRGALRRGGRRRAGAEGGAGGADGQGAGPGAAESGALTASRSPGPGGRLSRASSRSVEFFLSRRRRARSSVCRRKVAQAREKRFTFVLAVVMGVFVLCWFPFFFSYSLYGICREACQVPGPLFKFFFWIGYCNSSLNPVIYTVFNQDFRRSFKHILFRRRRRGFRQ
# Chain of Voltage-gated potassium channel subunit beta-2 (Rattus norvegicus) (P62483 whole entry, looked up): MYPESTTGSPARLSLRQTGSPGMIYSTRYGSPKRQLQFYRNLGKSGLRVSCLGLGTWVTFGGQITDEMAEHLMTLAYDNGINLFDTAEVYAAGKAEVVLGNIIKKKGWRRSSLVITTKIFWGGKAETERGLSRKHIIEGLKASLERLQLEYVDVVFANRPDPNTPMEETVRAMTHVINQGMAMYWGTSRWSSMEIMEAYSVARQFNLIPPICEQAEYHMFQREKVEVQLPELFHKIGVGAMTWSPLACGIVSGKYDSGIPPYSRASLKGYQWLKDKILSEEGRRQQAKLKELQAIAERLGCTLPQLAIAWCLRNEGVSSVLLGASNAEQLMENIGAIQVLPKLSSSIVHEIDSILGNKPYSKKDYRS
SMILES,cell count [1],inhibition [1],inhibition of aggregation [2],nuclei count [2],inhibition [3],nuclei count [3],fluorescence slope [4],NADPH fluorescence slope [5],slope [6],inhibition [7],inhibition [8]
Fc1cccc(Nc2ncnc3c2cnn3-c2ccccc2)c1,644,-3.3% (inactive),0.4% (inactive),109%,-51.7% (inactive),127%,-0.57 (inactive),4.4e-06 (inactive),0.00538 (inactive),-54.2% (inactive),-148% (inactive)
COc1ccc(N(C)C(=O)CCS(=O)(=O)c2cccc3nonc23)cc1,704,-12.2% (inactive),0.8% (inactive),108%,-32.3% (inactive),118%,-0.488 (inactive),1.2e-05 (inactive),0.00576 (inactive),-4.78% (inactive),-38.6% (inactive)
CCOC(=O)c1cc2c(=O)n3ccccc3nc2n(CCCOC)c1=NC(=O)C(C)(C)C,656,2.6% (inactive),39.3% (active),86.8%,-203% (inactive),95.3%,-0.348 (inactive),7.9e-06 (inactive),0.00456 (inactive),7.96% (inactive),16.3% (inactive)
COc1ccc(S(=O)(=O)N(CCN2CCOCC2)Cc2cc(OC)ccc2OC)cc1,426,8.5% (inactive),-25.8% (inactive),102%,-100% (inactive),113%,-0.582 (inactive),-1.5e-06 (inactive),0.00508 (inactive),17.2% (inactive),33.5% (inactive)
O=C(O)Cc1ccccc1C(=O)O,685,-0.4% (inactive),0% (inactive),99.9%,-66.3% (inactive),142%,-0.491 (inactive),-5e-05 (inactive),0.00429 (inactive),13.7% (inactive),11.2% (inactive)
CCOc1cc(C2/C(=C(/O)c3ccc(OC(C)C)cc3)C(=O)C(=O)N2CCCOC)ccc1O (stereo not drawn),714,-7.5% (inactive),-20.2% (inactive),111%,-120% (inactive),111%,-0.513 (inactive),2e-05 (inactive),0.00381 (inactive),12.7% (inactive),14.8% (inactive)
CCn1ncc(C2=NOC(C(=O)Nc3ccc4c(c3)OCO4)C2)c1C (stereo not drawn),640,-0.3% (inactive),0.2% (inactive),99.9%,-156% (inactive),112%,-0.5 (inactive),-0.000277 (inactive),0.00345 (inactive),-17.8% (inactive),-34% (inactive)
O=C(Oc1ccc(Cl)cc1N1C(=O)CCC1=O)c1ccco1,331,-4.2% (inactive),-31.4% (inactive),114%,-182% (inactive),134%,-0.463 (inactive),-1.4e-05 (inactive),0.00607 (inactive),7.34% (inactive),31.5% (inactive)
COc1ccc(-c2noc(COc3ccc(Cl)c(C)c3)n2)cc1,553,11.9% (inactive),-13.5% (inactive),103%,-14% (inactive),94.1%,-0.527 (inactive),-4.1e-05 (inactive),0.00784 (inactive),7.55% (inactive),20.3% (inactive)
O=c1c2ccccc2nc(SCc2nc(-c3ccccc3)no2)n1-c1ccc(F)cc1,719,-5.5% (inactive),-12.6% (inactive),128%,-58.2% (inactive),114%,-0.538 (inactive),-3.3e-05 (inactive),0.00951 (inactive),13.8% (inactive),39.7% (inactive)
CC(Oc1ccccc1)C(=O)NC1CCN(Cc2ccccc2)CC1 (stereo not drawn),705,-5.2% (inactive),2.1% (inactive),108%,0.4% (inactive),103%,-0.418 (inactive),-1.8e-05 (inactive),0.00578 (inactive),11.2% (inactive),21.3% (inactive)
CCOC(=O)N1CCC(NC(=O)C2CCC(Cn3c(=O)[nH]c4ccccc4c3=O)CC2)CC1 (stereo not drawn),609,-0.3% (inactive),-10.3% (inactive),105%,-89.5% (inactive),101%,-0.546 (inactive),3.1e-05 (inactive),0.00617 (inactive),6.35% (inactive),20.6% (inactive)
COc1cccc(NC(=O)C2CCN(c3ncccn3)CC2)c1,746,-18.4% (inactive),-8.1% (inactive),94.4%,-62.3% (inactive),129%,-0.437 (inactive),-1.9e-05 (inactive),0.00449 (inactive),0.711% (inactive),-6.34% (inactive)
CCOC(=O)c1sc(NC(=O)CSc2nnnn2-c2ccccc2)c(C(=O)OCC)c1C,425,-1.3% (inactive),12.5% (inactive),96.5%,-467% (inactive),156%,-0.567 (inactive),1.2e-05 (inactive),0.00928 (inactive),-15.7% (inactive),-15.7% (inactive)
O=S(=O)(Cc1ccccc1)N1CCN(Cc2ccccc2)CC1,386,4.8% (inactive),12.7% (inactive),103%,-74.1% (inactive),117%,-0.46 (inactive),4.9e-05 (inactive),0.00741 (inactive),-12% (inactive),-7.67% (inactive)
O=C(CN1CCN(C2CCCCC2)CC1)Nc1ccccc1-c1ccccc1,273,18.4% (inactive),16.3% (inactive),110%,-7.3% (inactive),105%,-0.609 (inactive),-3.4e-05 (inactive),0.00596 (inactive),2.95% (inactive),24.7% (inactive)
CC(C)CC(=O)N1CCN(S(=O)(=O)c2ccc(F)cc2)CC1,662,7.7% (inactive),-7.6% (inactive),105%,34.7% (inactive),86.5%,-0.401 (inactive),2e-05 (inactive),0.00623 (inactive),-4.5% (inactive),-11.7% (inactive)
Cc1occc1C(=O)N1CCN(c2ncccn2)CC1,347,-12.5% (inactive),5% (inactive),102%,-117% (inactive),101%,-0.356 (inactive),6.9e-06 (inactive),0.00583 (inactive),-8.62% (inactive),4.37% (inactive)
CCC(=O)c1ccc(OCC(O)CN2CCN(S(=O)(=O)N3CCCCC3)CC2)cc1 (stereo not drawn),450,1.3% (inactive),-4.1% (inactive),102%,-47.7% (inactive),184%,-0.592 (inactive),-1.7e-05 (inactive),0.00309 (inactive),14.1% (inactive),9.85% (inactive)
OCc1nc2ccccc2n1CCCOc1ccccc1,291,-6% (inactive),11.9% (inactive),87%,-17.2% (inactive),96.5%,-0.382 (inactive),-5.7e-05 (inactive),0.00561 (inactive),-34.5% (inactive),-119% (inactive)
CNC(=O)NCCN1CCCC1=O,505,4.5% (inactive),-26.4% (inactive),111%,-83.1% (inactive),123%,-0.335 (inactive),-3.4e-05 (inactive),0.00479 (inactive),9.55% (inactive),11.8% (inactive)
N#Cc1nc(COc2ccccc2Cl)oc1N1CCCCCC1,577,1.1% (inactive),-17.4% (inactive),92.6%,17.1% (inactive),102%,-0.431 (inactive),-5e-05 (inactive),0.00512 (inactive),0.19% (inactive),0.00693% (inactive)
COc1ccccc1N1CCN(C/C(O)=C(\C#N)c2nc(-c3ccccc3)cs2)CC1,475,-3.4% (inactive),-1.4% (inactive),114%,-33.4% (inactive),119%,-0.56 (inactive),4.6e-05 (inactive),0.00548 (inactive),-9.12% (inactive),-1.83% (inactive)
CN(C(=O)C1CCOC1)c1nnc(-c2cccnc2)s1 (stereo not drawn),745,-12.4% (inactive),15.3% (inactive),67.6%,-41.7% (inactive),116%,-0.502 (inactive),-1.1e-05 (inactive),0.0059 (inactive),-22% (inactive),-24.2% (inactive)
Cc1cc2ncn(S(=O)(=O)c3ccc(S(=O)(=O)N4CCOCC4)cc3)c2cc1C,311,-3.3% (inactive),0.7% (inactive),93.4%,-98.8% (inactive),113%,-0.518 (inactive),1.7e-05 (inactive),0.00432 (inactive),-0.351% (inactive),3.91% (inactive)
COc1ccc(S(=O)(=O)N(C)CC(=O)N2CCCCC2)cc1Cl,173,-15.7% (inactive),4.2% (inactive),94.8%,-2.3% (inactive),87%,-0.492 (inactive),-2.5e-05 (inactive),0.00667 (inactive),13.8% (inactive),15% (inactive)
COc1ccccc1C(=O)NC(C)C(c1cccs1)N1CCN(C)CC1 (stereo not drawn),547,-1.6% (inactive),0.7% (inactive),106%,-38.9% (inactive),114%,-0.394 (inactive),1.2e-06 (inactive),0.00389 (inactive),-13.5% (inactive),-8.87% (inactive)
CCC(=O)Nc1cc(C)c(NC(=O)C23CC4CC(CC(C4)C2)C3)cn1,391,5.2% (inactive),1% (inactive),98.8%,-11.3% (inactive),102%,-0.479 (inactive),-3.3e-05 (inactive),0.00598 (inactive),1.14% (inactive),18.1% (inactive)
